# Structures can show the parent of a compound that is named as a salt.
# Experiments:
# Settings in all cases: incubation time: 27 h, anaerobic, 37 °C;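 for the amine columns active = adjusted P below 0.05 in both replicates with a change the same way and a mean fold change under 0.8 or over 1.25; inactive = the rest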
# [1] = system: Clostridium sporogenes DSM 1664; test: growth (OD595) fold change vs plate DMSO controls (fold change (ratio)); higher = more growth
# How it was run: (§1)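 Anaerobic 27 h, 37 °C mGAM 96-well cultures were shaken, then read for absorbance at 595 nm. Values were blank-subtracted and corrected for compound background using 20 µM compound solutions in water. A calibration factor of 5 converted them to OD. Growth is the fold change versus the median of plate DMSO controls. Fold changes above 1.5 were set to NA, and values are the mean of 2 biological replicates.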
# Escherichia coli IAI1 [2] = test: as above
# How it was run: as §1
# [3] = system: Klebsiella aerogenes DSM 30053; test: as above
# How it was run: as §1
# [4] = system: Ruminococcus gnavus DSM 108212; test: as above
# How it was run: as §1
# [5] = system: Klebsiella aerogenes DSM 30053; test: fold change of Histamine concentration vs plate DMSO controls (fold change (ratio)); higher = more amine produced, active = hit call of the paper (significant change in both replicates, either direction)
# How it was run: (§2)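 Using LC–triple-quadrupole MS with dynamic MRM, amines were quantified against external calibration curves and corrected for drift within each batch. Samples were whole anaerobic mGAM cultures of four gut strains, grown 27 h at 37 °C from OD 0.1 before 1:1 dilution, extracted with cold acetonitrile/methanol containing 0.1% formic acid and centrifuged. Compounds were present at 20 µM final (sweeteners at 50 µM final). The numbers are fold changes versus plate DMSO controls, each the mean of 2 biological replicates.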
# [6] = system: Clostridium sporogenes DSM 1664; test: fold change of Tryptamine concentration vs plate DMSO controls (fold change (ratio)); higher = more amine produced, active = hit call of the paper (significant change in both replicates, either direction)
# How it was run: as §2
# [7] = system: Ruminococcus gnavus DSM 108212; test: as above
# How it was run: as §2
# Escherichia coli IAI1 [8] = test: fold change of Putrescine concentration vs plate DMSO controls (fold change (ratio)); higher = more amine produced, active = hit call of the paper (significant change in both replicates, either direction)
# How it was run: as §2
# [9] = system: Klebsiella aerogenes DSM 30053; test: as above
# How it was run: as §2
# Escherichia coli IAI1 [10] = test: fold change of Cadaverine concentration vs plate DMSO controls (fold change (ratio)); higher = more amine produced, active = hit call of the paper (significant change in both replicates, either direction)
# How it was run: as §2
# [11] = system: Klebsiella aerogenes DSM 30053; test: as above
# How it was run: as §2
# [12] = system: Ruminococcus gnavus DSM 108212; test: fold change of 2-Phenylethylamine concentration vs plate DMSO controls (fold change (ratio)); higher = more amine produced, active = hit call of the paper (significant change in both replicates, either direction)
# How it was run: as §2
structure (smiles),measurement,setting,value
COc1ccc(C(=O)c2ccc(C)cc2)c(O)c1 [Mexenone] (20 µM),growth,[1],0.644
same,growth,Escherichia coli IAI1 [2],0.407
same,growth,[3],0.378
same,growth,[4],0
same,fold change of Histamine concentration,[5],1.02 (inactive)
same,fold change of Tryptamine concentration,[6],1.01 (inactive)
same,fold change of Tryptamine concentration,[7],1.03 (inactive)
same,fold change of Putrescine concentration,Escherichia coli IAI1 [8],1.06 (inactive)
same,fold change of Putrescine concentration,[9],1.01 (inactive)
same,fold change of Cadaverine concentration,Escherichia coli IAI1 [10],1.02 (inactive)
same,fold change of Cadaverine concentration,[11],0.998 (inactive)
same,fold change of 2-Phenylethylamine concentration,[12],1.04 (inactive)
Cn1cnc([N+](=O)[O-])c1Sc1ncnc2[nH]cnc12 [Azathioprine] (20 µM),growth,[1],1.11
same,growth,Escherichia coli IAI1 [2],1.03
same,growth,[3],0.993
same,growth,[4],1.49
same,fold change of Histamine concentration,[5],0.991 (inactive)
same,fold change of Tryptamine concentration,[6],1.04 (inactive)
same,fold change of Tryptamine concentration,[7],0.965 (inactive)
same,fold change of Putrescine concentration,Escherichia coli IAI1 [8],0.977 (inactive)
same,fold change of Putrescine concentration,[9],0.99 (inactive)
same,fold change of Cadaverine concentration,Escherichia coli IAI1 [10],0.974 (inactive)
same,fold change of Cadaverine concentration,[11],0.992 (inactive)
same,fold change of 2-Phenylethylamine concentration,[12],0.984 (inactive)
C1N2CN3CN1CN(C2)C3 [Methenamine] (20 µM),growth,[1],0.885
same,growth,Escherichia coli IAI1 [2],0.986
same,growth,[3],1.02
same,growth,[4],1.16
same,fold change of Histamine concentration,[5],0.978 (inactive)
same,fold change of Tryptamine concentration,[6],1.05 (inactive)
same,fold change of Tryptamine concentration,[7],1.04 (inactive)
same,fold change of Putrescine concentration,Escherichia coli IAI1 [8],1.01 (inactive)
same,fold change of Putrescine concentration,[9],0.982 (inactive)
same,fold change of Cadaverine concentration,Escherichia coli IAI1 [10],1 (inactive)
same,fold change of Cadaverine concentration,[11],0.993 (inactive)
same,fold change of 2-Phenylethylamine concentration,[12],1.03 (inactive)
CO[C@H]1/C=C/O[C@@]2(C)Oc3c(C)c(O)c4c(O)c(c5c(nc6cc(C)ccn65)c4c3C2=O)NC(=O)/C(C)=C\C=C\[C@H](C)[C@H](O)[C@@H](C)[C@@H](O)[C@@H](C)[C@H](OC(C)=O)[C@@H]1C [Rifaximin] (20 µM),growth,[1],0.00823
same,growth,Escherichia coli IAI1 [2],0.438
same,growth,[3],0.844
same,growth,[4],0.306
same,fold change of Histamine concentration,[5],1.15 (inactive)
same,fold change of Tryptamine concentration,[6],0.0445 (active)
same,fold change of Tryptamine concentration,[7],0.144 (active)
same,fold change of Putrescine concentration,Escherichia coli IAI1 [8],0.996 (inactive)
same,fold change of Putrescine concentration,[9],0.651 (active)
same,fold change of Cadaverine concentration,Escherichia coli IAI1 [10],1.53 (active)
same,fold change of Cadaverine concentration,[11],1.04 (inactive)
same,fold change of 2-Phenylethylamine concentration,[12],0.149 (active)
CC[N+](C)(C)Cc1ccccc1Br [Bretylium tosylate] (20 µM),growth,[1],1.03
same,growth,Escherichia coli IAI1 [2],1.02
same,growth,[3],1.06
same,growth,[4],0.996
same,fold change of Histamine concentration,[5],0.853 (inactive)
same,fold change of Tryptamine concentration,[6],0.973 (inactive)
same,fold change of Tryptamine concentration,[7],1.03 (inactive)
same,fold change of Putrescine concentration,Escherichia coli IAI1 [8],1 (inactive)
same,fold change of Putrescine concentration,[9],0.998 (inactive)
same,fold change of Cadaverine concentration,Escherichia coli IAI1 [10],0.937 (inactive)
same,fold change of Cadaverine concentration,[11],1.02 (inactive)
same,fold change of 2-Phenylethylamine concentration,[12],1.05 (inactive)
O=C(NCC1CCCCN1)c1cc(OCC(F)(F)F)ccc1OCC(F)(F)F (stereo unspecified) [Flecainide acetate] (20 µM),growth,[1],0.94
same,growth,Escherichia coli IAI1 [2],0.991
same,growth,[3],1.01
same,growth,[4],0.997
same,fold change of Histamine concentration,[5],1 (inactive)
same,fold change of Tryptamine concentration,[6],0.99 (inactive)
same,fold change of Tryptamine concentration,[7],1.03 (inactive)
same,fold change of Putrescine concentration,Escherichia coli IAI1 [8],0.98 (inactive)
same,fold change of Putrescine concentration,[9],0.976 (inactive)
same,fold change of Cadaverine concentration,Escherichia coli IAI1 [10],0.987 (inactive)
same,fold change of Cadaverine concentration,[11],0.989 (inactive)
same,fold change of 2-Phenylethylamine concentration,[12],1.06 (inactive)
CC/C(=C(/CC)c1ccc(O)cc1)c1ccc(O)cc1 [Diethylstilbestrol] (20 µM),growth,[1],0.583
same,growth,Escherichia coli IAI1 [2],0.984
same,growth,[3],1
same,growth,[4],0.991
same,fold change of Histamine concentration,[5],1.03 (inactive)
same,fold change of Tryptamine concentration,[6],0.432 (active)
same,fold change of Tryptamine concentration,[7],0.88 (inactive)
same,fold change of Putrescine concentration,Escherichia coli IAI1 [8],1 (inactive)
same,fold change of Putrescine concentration,[9],1.01 (inactive)
same,fold change of Cadaverine concentration,Escherichia coli IAI1 [10],1.02 (inactive)
same,fold change of Cadaverine concentration,[11],0.993 (inactive)
same,fold change of 2-Phenylethylamine concentration,[12],0.865 (inactive)
COc1cccc(CCc2ccccc2OCC(CN(C)C)OC(=O)CCC(=O)O)c1 (stereo unspecified) [Sarpogrelate hydrochloride] (20 µM),growth,[1],1.19
same,growth,Escherichia coli IAI1 [2],0.978
same,growth,[3],1.02
same,growth,[4],0.991
same,fold change of Histamine concentration,[5],0.977 (inactive)
same,fold change of Tryptamine concentration,[6],0.989 (inactive)
same,fold change of Tryptamine concentration,[7],0.97 (inactive)
same,fold change of Putrescine concentration,Escherichia coli IAI1 [8],1.02 (inactive)
same,fold change of Putrescine concentration,[9],0.999 (inactive)
same,fold change of Cadaverine concentration,Escherichia coli IAI1 [10],1.03 (inactive)
same,fold change of Cadaverine concentration,[11],0.996 (inactive)
same,fold change of 2-Phenylethylamine concentration,[12],0.961 (inactive)
CC(N)(Cc1ccc(O)c(O)c1)C(=O)O (stereo unspecified) [(L) Methyldopa] (20 µM),growth,[1],0.936
same,growth,Escherichia coli IAI1 [2],0.99
same,growth,[3],1
same,growth,[4],0.89
same,fold change of Histamine concentration,[5],1.06 (inactive)
same,fold change of Tryptamine concentration,[6],1 (inactive)
same,fold change of Tryptamine concentration,[7],1.11 (inactive)
same,fold change of Putrescine concentration,Escherichia coli IAI1 [8],0.882 (inactive)
same,fold change of Putrescine concentration,[9],1.06 (inactive)
same,fold change of Cadaverine concentration,Escherichia coli IAI1 [10],0.965 (inactive)
same,fold change of Cadaverine concentration,[11],1.07 (inactive)
same,fold change of 2-Phenylethylamine concentration,[12],1.26 (active)
CN1CCOC(c2ccccc2)c2ccccc2C1 (stereo unspecified) [Nefopam hydrochloride] (20 µM),growth,[1],1.09
same,growth,Escherichia coli IAI1 [2],1
same,growth,[3],0.963
same,growth,[4],1.09
same,fold change of Histamine concentration,[5],0.855 (inactive)
same,fold change of Tryptamine concentration,[6],1.1 (inactive)
same,fold change of Tryptamine concentration,[7],1.02 (inactive)
same,fold change of Putrescine concentration,Escherichia coli IAI1 [8],1.03 (inactive)
same,fold change of Putrescine concentration,[9],0.94 (inactive)
same,fold change of Cadaverine concentration,Escherichia coli IAI1 [10],0.943 (inactive)
same,fold change of Cadaverine concentration,[11],1.03 (inactive)
same,fold change of 2-Phenylethylamine concentration,[12],1.03 (inactive)
CN(C)CCOC(=O)C(c1ccccc1)C1(O)CCCC1 (stereo unspecified) [Cyclopentolate hydrochloride] (20 µM),growth,[1],0.823
same,growth,Escherichia coli IAI1 [2],1.04
same,growth,[3],1.04
same,growth,[4],0.93
same,fold change of Histamine concentration,[5],0.982 (inactive)
same,fold change of Tryptamine concentration,[6],1.01 (inactive)
same,fold change of Tryptamine concentration,[7],1.02 (inactive)
same,fold change of Putrescine concentration,Escherichia coli IAI1 [8],1.04 (inactive)
same,fold change of Putrescine concentration,[9],0.987 (inactive)
same,fold change of Cadaverine concentration,Escherichia coli IAI1 [10],0.977 (inactive)
same,fold change of Cadaverine concentration,[11],0.99 (inactive)
same,fold change of 2-Phenylethylamine concentration,[12],1.05 (inactive)
Cc1cccc(CN2CCN(C(c3ccccc3)c3ccc(Cl)cc3)CC2)c1 (stereo unspecified) [Meclozine dihydrochloride] (20 µM),growth,[1],0.897
same,growth,Escherichia coli IAI1 [2],0.963
same,growth,[3],1.01
same,growth,[4],0.705
same,fold change of Histamine concentration,[5],0.964 (inactive)
same,fold change of Tryptamine concentration,[6],1.04 (inactive)
same,fold change of Tryptamine concentration,[7],0.826 (inactive)
same,fold change of Putrescine concentration,Escherichia coli IAI1 [8],1 (inactive)
same,fold change of Putrescine concentration,[9],0.989 (inactive)
same,fold change of Cadaverine concentration,Escherichia coli IAI1 [10],0.971 (inactive)
same,fold change of Cadaverine concentration,[11],1.01 (inactive)
same,fold change of 2-Phenylethylamine concentration,[12],0.93 (inactive)
O=S(=O)(O)c1cc(O)ccc1O [Ethamsylate diethylammonium salt] (20 µM),growth,[1],0.89
same,growth,Escherichia coli IAI1 [2],0.975
same,growth,[3],0.98
same,growth,[4],0.997
same,fold change of Histamine concentration,[5],1.07 (inactive)
same,fold change of Tryptamine concentration,[6],0.982 (inactive)
same,fold change of Tryptamine concentration,[7],1.05 (inactive)
same,fold change of Putrescine concentration,Escherichia coli IAI1 [8],0.989 (inactive)
same,fold change of Putrescine concentration,[9],1.02 (inactive)
same,fold change of Cadaverine concentration,Escherichia coli IAI1 [10],1.02 (inactive)
same,fold change of Cadaverine concentration,[11],0.99 (inactive)
same,fold change of 2-Phenylethylamine concentration,[12],1.09 (inactive)
